# Compound activity from PubChem.
# Sampled rows, rich in hits. Any-hit rate of the full collection: about 1.1%.
# MBNL1-CUG inh = inhibitors of human MBNL1 binding to CUG repeat RNA | Q9NR56 | TR-FRET MBNL1-His/biotin-(CUG)12 binding, 665/545 ratio | Potency, µM (titrated, usually from 57.5 µM), for the others: at the top dose activity change, negative = inhibition, usual class: inhibitors | actives 0.036% (n = 280,000); active means well fitted inhibition curve with a large enough effect in the signal ratio, with a control signal flat, not every such curve was filed as active; inconclusive means small, poorly fitted or top-dose-only effect, or effect the other way, or a change in a side signal; inactive means no such curve, though single readings can be large or run the other way; the % refers to the signal ratio; further: potency means the concentration at half of the fitted maximal effect; on the % scale 0 is the no-effect control and ±100 the full control effect
# Target sequence (Q9NR56 whole entry, looked up): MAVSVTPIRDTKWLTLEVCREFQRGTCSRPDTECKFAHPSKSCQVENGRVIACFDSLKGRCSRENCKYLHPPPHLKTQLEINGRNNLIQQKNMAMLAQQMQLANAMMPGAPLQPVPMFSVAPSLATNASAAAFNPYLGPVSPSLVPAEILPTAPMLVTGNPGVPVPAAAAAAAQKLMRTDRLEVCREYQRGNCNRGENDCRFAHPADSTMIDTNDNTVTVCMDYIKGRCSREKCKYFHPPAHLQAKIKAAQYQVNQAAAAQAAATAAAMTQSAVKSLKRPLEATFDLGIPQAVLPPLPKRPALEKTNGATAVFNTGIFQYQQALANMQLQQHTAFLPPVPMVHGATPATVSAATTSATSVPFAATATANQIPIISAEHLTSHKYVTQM
#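 Compound titration spanned 92 nM–58 uM against the MBNL1-His/biotin-(CUG)12 complex. After 60 min at room temperature with 5 nM streptavidin-XL665 and 0.055 ng/ul terbium anti-His, ratiometric 665/545 nm emission (Ex 340 nm) normalized to controls.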
# NPSR antagonist = neuropeptide S receptor (human) antagonism, cAMP; actives 1% (n = 220,000); Q6W5P4; Potency, µM (highest dose often 38.3 µM), for inactives: at the top dose activity change, negative = inhibition, most hits filed as inhibitors; CHO-NPSR cells, cAMP TR-FRET, antagonist mode; further: potency means the concentration at half of the fitted maximal effect; on the % scale 0 is the no-effect control and ±100 the full control effect; nearly all actives have a fitted effect of over 50% in size
# Target sequence (Q6W5P4 whole entry, looked up): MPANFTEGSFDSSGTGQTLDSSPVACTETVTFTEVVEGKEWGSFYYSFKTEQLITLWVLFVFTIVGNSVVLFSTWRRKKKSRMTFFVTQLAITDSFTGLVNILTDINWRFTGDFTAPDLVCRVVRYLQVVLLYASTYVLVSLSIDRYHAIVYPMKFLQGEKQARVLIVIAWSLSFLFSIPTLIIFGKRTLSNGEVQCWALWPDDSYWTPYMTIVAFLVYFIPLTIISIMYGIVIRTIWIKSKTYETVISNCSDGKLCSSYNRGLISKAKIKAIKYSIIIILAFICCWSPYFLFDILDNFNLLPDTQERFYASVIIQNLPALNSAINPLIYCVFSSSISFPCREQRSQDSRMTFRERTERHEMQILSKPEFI
# CBFb-RUNX1 inh = inhibitors of human CBF-beta and RUNX1 interaction. Potency, µM (top dose mostly 59.8 µM), without a hit: top-dose activity, negative = inhibition, usual class: inhibitors. 230,000 tested, under 10 active. AlphaScreen CBFb-His/RUNX1-biotin binding, biochemical; further: % of control where 0% means no effect
#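 Interaction loss through any mechanism counts as activity. Pre-formed complex of His-CBF-beta and biotin-RUNX1 (30 nM apiece) is incubated with compound 15 min, then with 50 ng nickel and 50 ng streptavidin beads for 90 min before AlphaScreen detection.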
# LMNA splice mod = changes lamin A minigene splicing in HeLa cells | HeLa LMNA splicing GFP/RFP minigene ratio, 48 h | Potency, µM (top dose mostly 46.1 µM), for inactives: at the highest dose ratio change, negative = inhibition, usual class: inhibitors | actives 0.01% (n = 200,000) | AID 1487; active means well fitted inhibition curve with a large enough effect in the signal ratio, with a control signal flat, not every such curve was filed as active; inconclusive means small, poorly fitted or top-dose-only effect, or effect the other way, or a change in a side signal; the % refers to the signal ratio; further: potency means the concentration at half of the fitted maximal effect; on the % scale 0 is the no-effect control and ±100 the full control effect
#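 S3 HeLa stable clones carrying a lamin A-EGFP splicing minigene plus DsRed2 were seeded at 600 cells/well in Opti-MEM with 2% FBS, pin-dosed and incubated 48 h at 37°C. Acumen cytometry (488 nm) gave the GFP/RFP total-intensity ratio.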
# HTT ATP protect = protects HTT-Q103 PC12 cells, measured by ATP | PC12 HTT-Q103 induced, cytoprotection, ATP luminescence, 40 h | Potency, µM (top dose mostly 56.4 µM), for the others: cytoprotection (ATP increase), most hits filed as activators | actives 0.14% (n = 230,000) | AID 1471; further: potency means the concentration at half of the fitted maximal effect; % of control where 0% means no effect; nearly all actives have a fitted effect of over 45% in size
#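 Cells were plated at 1500 per well in phenol red-free DMEM with 5% equine and 5% calf serum. Tebufenozide (100 nM final) and compounds were added, then ATPlite reagent, and luminescence was read.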
# HTT aggregate = mutant huntingtin aggregation inhibition. PC12 HttQ103-GFP aggregates, Acumen cytometry, 40 h. Potency, µM (top dose mostly 46.1 µM), inactives show at the top dose activity change, negative = inhibition, most hits filed as inhibitors. AID 1688. actives 1.1% (n = 220,000); further: potency means the concentration at half of the fitted maximal effect; on the % scale 0 is the no-effect control and ±100 the full control effect; nearly all actives have a fitted effect of over 60% in size
#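 Steps: seed 1500 PC12 HTTQ103-GFP cells/well; add tebufenozide, 100 nM final; add compound titration; add ATPLite reagent; quantify GFP aggregates by laser scanning cytometry.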
# The depositor's hits bear a star; ? = inconclusive; . = no result given; [ ] = another dose, or the depositor's remark. Unless noted, the call rests on the fitted dose curve; in most records, active means well fitted curve in the direction sought with a large enough effect; inconclusive means small, poorly fitted or top-dose-only effect, or another doubt; inactive means no such curve, though single readings can be large; an effect the other way counts as inactive or inconclusive.
SMILES,MBNL1-CUG inh,NPSR antagonist,CBFb-RUNX1 inh,LMNA splice mod,HTT ATP protect,HTT aggregate
Cc1ccc(CO/N=C\Cc2snc(Sc3ncc(C(F)(F)F)cc3Cl)c2C#N)cc1,5%,10µM*,-1%,6%,-5%,2%
COc1ccc(C(=O)CC(=O)c2ccc(C(C)(C)C)cc2)cc1,.,.,?,?,-41%,2%
Cc1ccc(N2C(=O)c3cccc4c([N+](=O)[O-])ccc(c34)C2=O)c2cccnc12,3%,-41%,15%,.,-37%[10 µM],-33%[9.22 µM]
CCC(=O)NC1CCc2cccc(OC)c2C1 (configuration not stated),.,.,?,.,-29%,.
Cc1ccc(S(=O)(=O)NC2=C(N3CCN(c4ccccc4F)CC3)C(=O)c3ccccc3C2=O)cc1,?,-26%[46.1 µM],?,5%[0.0737 µM],-5%,-14%
CCOC(=O)Nc1nc(-c2ccccc2)c(C)s1,.,.,.,.,-14%[10 µM],.
COc1cc2c(cc1OC)-c1cc3ccc4c(c3c[n+]1CC2)OCO4,?,13µM*,-1%,?,.,-27%
CN(C)S(=O)(=O)c1ccc2c(c1)nc(CCC(=O)NCC1CCCCC1)n2C,0%,-4%[46.1 µM],6%,?,18%[10 µM],8%
Cc1ccccc1Cn1nc(C)c(NC(=O)c2cc(CC(C)C)on2)c1C,9%,-27%,5%,.,8%[10 µM],-1%[9.22 µM]
COc1ccccc1NC(=O)C1=C(C)NC(SCC(=O)c2ccc(C)cc2)=C(C#N)C1c1ccco1 (configuration not stated),27%,6.3µM*,8%,?,-4%,?
Cc1ccc(C)c(NC(=O)CCN2C(=O)c3ccccc3C2=O)c1,-4%,.,.,.,.,.
CCC(C)(C)n1nnnc1C(c1ccc2ncccc2c1)N1CCN(Cc2ccc3c(c2)OCO3)CC1 (configuration not stated),14%,7.9µM*,-5%,5%,2%,2%
COc1cccc(NC(=S)N(CCCN2CCOCC2)Cc2cn(C)c3ccccc23)c1,7%,-10%,8%,?,-53%[10 µM],11µM*
Oc1nc(Nc2cccc(Cl)c2)sc1/C=C1\C=Nc2ccccc21,-9%,-24%[46.1 µM],-12%,?,7%[10 µM],8.9µM*
CCc1ccc2c(c1)/C(=C/C(=O)c1cccs1)C(=O)N2,1%,10µM*,4%,10%,-1%,?
O=C(NCCCCCCNC(=O)ON=C1CCCCC1)ON=C1CCCCC1,.,.,-1%,.,?,.
O=C(NCCCc1ccccc1)c1ccccc1O,-4%,?,2%,8%,-12%[10 µM],10µM*
N#CCCCS(=O)(=O)c1nnnn1-c1ccc(F)cc1Br,.,.,9%,.,7.1µM*,.
O=C(O)C(Sc1ccc(Cl)cc1)Sc1ccc(Cl)cc1,.,.,.,.,4%[10 µM],.
O=C(Nc1ccccc1Cc1ccccc1)c1oc2ccccc2c1COc1ccccc1,3%,-18%,4%,0%,15%[10 µM],-3%
COc1cccc(CNC(=O)c2ccc3c(c2)nc2n3CCOC2)c1OC,.,.,.,5%[46 µM],.,.
Cc1noc(C)c1COC(=O)Cc1ccc(Cl)c(Cl)c1,1%,-18%[46.1 µM],8%,7%,-16%[0.074 µM],0.79µM*
COc1cc(/C=C2/SC(=O)NC2=O)ccc1Oc1ccc([N+](=O)[O-])cc1[N+](=O)[O-],5%,13µM*,10%,.,-17%[10 µM],25%[9.22 µM]
O=C(O)c1ccc(C(=O)O)c(C(=O)O)c1.[NH-][C@@H]1CCCC[C@@H]1[NH-].[Pt],.,.,.,.,-9%[10 µM],.
c1nc2sc3c(c2c2nnnn12)CCCC3,15%,3%[46.1 µM],3%,15%,6%[1.9 µM],10µM*
SMILES,MBNL1-CUG inh,NPSR antagonist,CBFb-RUNX1 inh,LMNA splice mod,HTT ATP protect,HTT aggregate
CCN(CC)Cc1c(O)ccc2c(=O)c(-c3ccc4c(c3)OCCO4)coc12,5%,-5%[46.1 µM],10%,?,12%[10 µM],11µM*
COc1ccc(C(=O)Nc2ccc(N3CCN(c4ccc(OC)cc4)CC3)c(C#N)c2)cc1,2%,3.2µM*,1%,-2%,-20%,3%
CC(=O)c1cccc(NC(=O)COc2cc3oc(=O)c(CC(C)O)c(C)c3cc2Cl)c1 (configuration not stated),78%,?,-5%,2%,14%[10 µM],3.5µM*
O=C(Nc1ccc(F)cc1)Nc1nnc(-c2ccncc2)s1,-3%,-20%[46.1 µM],-2%,5%,-16%,11µM*
CCN1/C(=C/C=C/c2oc3ccc4ccccc4c3[n+]2CC)Oc2ccc3ccccc3c21,10%,20%,?,?,-75%[10 µM],0.89µM*
COc1cc(NS(=O)(=O)c2cnc(N)nc2)cc(OC)c1,.,.,.,9%[46 µM],.,.
CC(C)[C@H](NC(=O)[C@@H]1CSSC[C@H](NC(=O)[C@H](CC(=O)O)NC(=O)[C@H](C)NC(=O)[C@@H](NC(=O)CNC(=O)[C@H](C)N)[C@@H](C)O)C(=O)N[C@@H](Cc2ccccc2)C(=O)N[C@@H](Cc2c[nH]c3ccccc23)C(=O)N[C@@H](CCCCN)C(=O)N[C@@H](Cc2ccc(O)cc2)C(=O)N1)C(=O)O,.,.,10%,.,.,.
CN1CCN(CCCN)CC1,.,.,.,.,-6%[10 µM],.
CC[n+]1c(/C=C/c2c[nH]c3ccccc23)ccc2cc(C)ccc21,.,13µM*,-15%,-7%[46 µM],-137%,8.9µM*
O=C(NCCNC(=O)c1ccccc1O)c1ccccc1O,-9%,.,.,.,.,.
Cc1cc(C=O)c(C)n1-c1ccc(Oc2ccc([N+](=O)[O-])cn2)cc1,?,-15%,-6%,?,.,22µM*
CN(N)c1nc(-c2ccccc2)nnc1C(F)(F)F,6%,5%[46.1 µM],0%,3%,-3%,-10%
CC(=O)c1cccc(NC(=O)Nc2cccs2)c1,-3%,-19%[46.1 µM],-6%,4%,-12%,13µM*
N#C/C(=C/c1ccc(N2CCCCC2)o1)C(=O)Nc1ccc2ccccc2c1,?,-31%,-3%,?,1%[10 µM],2.5µM*
NC(=O)c1cc2ccc(O)cc2oc1=Nc1ccccc1,?,-8%[46.1 µM],10%,24%,-21%,7.1µM*
CCn1c(=O)c(C(=O)Nc2ccccc2)c(O)c2ccccc21,2%,.,.,.,.,.
Clc1ccccc1C(Nc1cnccn1)Nc1cnccn1,.,.,.,.,13%[10 µM],.
CC1=NN2C(=N)/C(=C\c3cc(C)n(-c4ccc(C)cc4)c3C)C(=O)N=C2S1,-3%,13µM*,9%,.,-15%[10 µM],8%[9.22 µM]
Cc1nn(-c2ccc([N+](=O)[O-])cc2)c2c1C(c1cccc(Br)c1)N1C(=N2)C(=O)Nc2ccccc21 (configuration not stated),.,-10%,-5%,?,1%[10 µM],-4%
